Records with an inconclusive call do not appear. Values without a mark were called inactive. The source made the active and inactive calls. The call rests on the fitted dose curve; tested in HEK293 reporter line.
On the % scale 0 is the no-effect control and ±100 the full control effect; potency means the concentration at half of the fitted maximal effect.

The nature of this assay: qHTS for Inhibitors of the Functional Ribonucleoprotein Complex (vRNP) of Lymphocytic Choriomeningitis Arenaviruses (LCMV): Viability assay - alamar blue signal for LCMV Primary Screen (AID 1347085). Further: nearly all actives have a fitted effect of over 80% in size. The following applies: alamar blue viability counter-screen, LCMV vRNP screen cells; series mostly up to 57.5 µM; activity change, negative = lower viability: at the top concentration. On the technique in general: qHTS replaces the single test concentration by a dilution series.
Regarding `O=C1N[C@@H](Cc2cnc[nH]2)C(=O)N2CCC[C@@H]12`, the “activity change, negative = lower viability” value is 2.58%.
The same measure, in the same setting: as for `C=C1[C@H]2C[C@H]3[C@H]4N5C[C@]6(C)CCC[C@]47[C@H]([C@H]2O)[C@]3(C[C@]5(O)[C@H]67)[C@@H]1O`, the figure is -2.26%; as for `CNC[C@@H](O)[C@@H](O)[C@H](O)[C@H](O)CO`, -1.25%; as for `O=C1C[C@@H](c2ccc(O)c(O)c2)Oc2c1ccc(O[C@@H]1O[C@H](CO)[C@@H](O)[C@H](O)[C@H]1O)c2O`, -0.66%.
With `CC(C)c1cc(C(=O)N2Cc3ccc(CN4CCN(C)CC4)cc3C2)c(O)cc1O`, the Potency is 685 nM (active).
As for `NC(=O)Nc1ccc(Cl)c(Cl)c1`, the “activity change, negative = lower viability” value was 9.42% [at 115 µM].
The same measure, in the same setting: the figure for `CC(C)(O)c1ccc2c(c1)CCC1C(C)(C(=O)O)CCCC21C` (stereo not given) is -16.7%.
The same measure, in the same setting: the figure for `O=C1N[C@@H](Cc2c[nH]c3ccccc23)C(=O)N[C@H]1Cc1ccccc1` is -2.37%; for `C/C=C(\C)C(=O)O[C@@H]([C@H](O)c1cc2ccc(=O)oc2cc1OC)C(C)(C)O` it is 7.03%.
Still for that read-out and setting: the figure for `Cc1c(O[C@@H]2O[C@H](CO)[C@@H](O)[C@H](O)[C@H]2O)c(CO)c(O[C@@H]2O[C@H](CO)[C@@H](O)[C@H](O)[C@H]2O)c2c1O[C@@H](c1ccccc1)C[C@@H]2O` is 29.9%; for `CC12CCC(C1)C(C)(C)C2=O` (stereo not given) it is 11.9%.
On to `c1ccc2nc(-c3ccc4c(c3)OCO4)ccc2c1`, for which the “activity change, negative = lower viability” value was 0.425%.
On the same count and under the same terms, the figure for `C[C@]12CCC3C(C[C@@H](O)[C@H]4C[C@@H](O)CC[C@]34C)C1CC[C@@H]2O` (stereo not given in full) is 0.384%.
On to `C=C(C)C1CCC(C)(O)CC1` (stereo not given), for which the “activity change, negative = lower viability” value was 5.7% [at 115 µM].
Consider `N#CC(=C(O)c1ccc(Cl)cc1Cl)c1nc2cc(Cl)ccc2c(=O)[nH]1`, for which the “activity change, negative = lower viability” value was -3.51%.

Source of the values: PubChem BioAssay (NCATS).
